From PubChem BioAssay (Tox21)
Unmarked numbers belong to inactive results. Results filed as inconclusive are left out. Where a call stands in place of a potency, no number is given. Activity calls are given as the source filed them. The call rests on the fitted dose curve; in most records, active means well fitted curve in the direction sought with a large enough effect in the repeat runs; inconclusive means weak or mixed curves; inactive means no such curve, though single readings can be large; an effect the other way counts as inactive or inconclusive.

Key:
[1] = Human pregnane X receptor (PXR) small molecule agonists, qHTS cell viability counter screen (AID 1346977); further: nearly all actives have a fitted effect of over 50% in size
In short: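 Cytotoxicity counter screen run in the same wells as the PXR luciferase assay, using PXR-Luc HepG2 cells in charcoal-stripped serum medium. Viability: CellTiter-Fluor fluorescence after 24hr compound treatment.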

[2] = Caspase-3/7 induction in HepG2 cells by small molecules, qHTS assay (AID 1346978); further: nearly all actives have a fitted effect of over 15% in size
In short: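 Wild-type HepG2 cells (2,000/well) were settled 5 h at 37 C, 5% CO2, then exposed to compounds in DMSO for 17 h. Caspase-3/7 activity was read by luminescence 30 min after adding Caspase-Glo 3/7 reagent at room temperature.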

[3] = Caspase-3/7 induction in CHO-K1 cells by small molecules, qHTS cell viability counter screen (AID 1346979); further: nearly all actives have a fitted effect of over 35% in size; further: potency means the concentration at half of the fitted maximal effect
In short: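 Cytotoxicity counter screen run in parallel with the caspase-3/7 assay: CHO-K1 cells, 16hr compound treatment at 37C, then CellTiter-Fluor for 1hr before fluorescence reading.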

[4] = Caspase-3/7 induction in CHO-K1 cells by small molecules, qHTS assay (AID 1346980); further: nearly all actives have a fitted effect of over 15% in size
In short: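 Wild-type cells were seeded at 1,500 per well and settled 5 hr at 37 C, 5% CO2, then exposed to DMSO-dissolved compounds for 17 hr. Caspase-Glo 3/7 reagent was added, and luminescence was read after 30min at room temperature.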

[5] = Caspase-3/7 induction in HepG2 cells by small molecules, qHTS cell viability counter screen (AID 1346981); further: series mostly up to about 92 µM; nearly all actives have a fitted effect of over 30% in size
In short: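 Counter screen for cytotoxicity: HepG2 exposed 16 hr to compounds, then CellTiter-Fluor viability signal (fluorescence, 1 hr reagent incubation).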

[6] = target: Nuclear receptor subfamily 1 group I member 2 (Homo sapiens) (UniProt O75469); assay: Human pregnane X receptor (PXR) small molecule agonists, qHTS assay (AID 1346982); further: nearly all actives have a fitted effect of over 35% in size; further: potency means the concentration at half of the fitted maximal effect
Chain of Nuclear receptor subfamily 1 group I member 2 (Homo sapiens) (O75469 whole entry, looked up): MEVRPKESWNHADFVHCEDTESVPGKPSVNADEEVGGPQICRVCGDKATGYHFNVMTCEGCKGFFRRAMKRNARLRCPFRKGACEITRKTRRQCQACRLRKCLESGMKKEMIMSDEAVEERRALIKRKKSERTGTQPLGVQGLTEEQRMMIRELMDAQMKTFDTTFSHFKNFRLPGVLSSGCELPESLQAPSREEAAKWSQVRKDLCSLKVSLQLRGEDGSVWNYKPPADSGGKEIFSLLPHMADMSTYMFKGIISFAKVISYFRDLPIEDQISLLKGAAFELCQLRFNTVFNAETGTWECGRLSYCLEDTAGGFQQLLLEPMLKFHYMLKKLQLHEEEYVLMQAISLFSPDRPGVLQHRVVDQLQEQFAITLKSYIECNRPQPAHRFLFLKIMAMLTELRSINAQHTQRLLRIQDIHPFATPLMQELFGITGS
In short: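 Luminescence (ONE-Glo, 30 min RT) after 24 hr compound exposure of PXR-Luc HepG2 cells; cells rested 5 hr post-plating in 5% charcoal-stripped FBS medium.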

[7] = target: Nuclear receptor subfamily 1 group I member 2 (Rattus norvegicus) (UniProt Q9R1A7); assay: Rat pregnane X receptor (rPXR) activation by small molecules, qHTS assay (AID 1346983); settings: rPXR luciferase reporter cells, One-Glo luminescence, 24 h; max activation: stronger effect = higher value; further: nearly all actives have a fitted effect of over 20% in size; further: potency means the concentration at half of the fitted maximal effect
Chain of Nuclear receptor subfamily 1 group I member 2 (Rattus norvegicus) (Q9R1A7 whole entry, looked up): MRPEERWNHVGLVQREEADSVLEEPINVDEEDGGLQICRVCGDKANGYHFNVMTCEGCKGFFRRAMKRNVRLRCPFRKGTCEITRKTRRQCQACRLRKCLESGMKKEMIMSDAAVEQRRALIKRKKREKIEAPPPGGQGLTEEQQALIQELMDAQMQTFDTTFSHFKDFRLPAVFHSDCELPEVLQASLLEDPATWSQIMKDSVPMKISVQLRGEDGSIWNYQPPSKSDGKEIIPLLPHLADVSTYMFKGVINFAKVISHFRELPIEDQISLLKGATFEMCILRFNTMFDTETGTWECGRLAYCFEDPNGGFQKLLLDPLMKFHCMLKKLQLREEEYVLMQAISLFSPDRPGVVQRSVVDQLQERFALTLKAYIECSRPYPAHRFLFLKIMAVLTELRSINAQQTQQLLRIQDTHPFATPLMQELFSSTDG
In short: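 Cell-based rPXR luciferase reporter assay, 2,000 cells per well, rested 5hr at 37 C before compound addition in DMSO, then 24 hr at 37 C. One-Glo reagent was added and luminescence read after 30 min at room temperature.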

[8] = target: Nuclear receptor subfamily 1 group I member 2 (Homo sapiens) (UniProt O75469); assay: CYP3A4 induction through human pregnane X receptor (PXR) by small molecules, qHTS assay (AID 1346984); further: nearly all actives have a fitted effect of over 40% in size
In short: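 DPX-2 reporter cells; 24h cpd, 37C; Luciferin-IPA 3uM final x3h; One-Glo 30 min RT; lumi read.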

[9] = target: Nuclear receptor subfamily 1 group I member 2 (Homo sapiens) (UniProt O75469); assay: Human pregnane X receptor (PXR) activation by small molecules, qHTS assay (AID 1346985); further: nearly all actives have a fitted effect of over 40% in size; further: potency means the concentration at half of the fitted maximal effect
In short: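 DPX-2 cells (HepG2 co-transfected with a PXR response element and a CYP3A4-promoter luciferase construct) were seeded at 2,000 per well, rested 5 hr at 37C, then exposed to DMSO-dissolved compounds for 24 hr. Activation was read as luciferase luminescence.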

[10] = target: Cytochrome P450 2D6 (Homo sapiens) (UniProt P10635); assay: Cytochrome P450 Family 2 Subfamily D Member 6 (CYP2D6) small molecule antagonists: luciferase reporter qHTS assay (AID 1671196); further: nearly all actives have a fitted effect of over 50% in size; further: potency means the concentration at half of the fitted maximal effect
Chain of Cytochrome P450 2D6 (Homo sapiens) (P10635 whole entry, looked up): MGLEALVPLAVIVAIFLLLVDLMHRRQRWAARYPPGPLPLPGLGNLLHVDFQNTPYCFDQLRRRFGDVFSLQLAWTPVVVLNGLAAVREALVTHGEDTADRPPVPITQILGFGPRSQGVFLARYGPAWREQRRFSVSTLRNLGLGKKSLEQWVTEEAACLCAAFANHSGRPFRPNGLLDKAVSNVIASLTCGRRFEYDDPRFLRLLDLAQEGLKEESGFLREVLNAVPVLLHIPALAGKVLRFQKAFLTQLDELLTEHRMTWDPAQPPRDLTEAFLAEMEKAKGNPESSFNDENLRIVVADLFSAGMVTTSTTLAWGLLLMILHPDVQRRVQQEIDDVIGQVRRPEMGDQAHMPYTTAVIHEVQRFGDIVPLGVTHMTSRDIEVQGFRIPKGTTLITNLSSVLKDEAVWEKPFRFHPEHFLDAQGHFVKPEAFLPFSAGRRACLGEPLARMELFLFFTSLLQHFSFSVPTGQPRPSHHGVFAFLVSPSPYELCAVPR
In short: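 Inhibition of CYP2D6 was gauged by loss of luminescence, since light produced tracks the luciferin generated from a proluciferin substrate. A 10 min room-temperature preincubation preceded 1 h NADPH-supported turnover.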

SMILES | Potency [1] | outcome [2] | Potency [3] | outcome [4] | Potency [5] | Potency [6] | max activation [7] | Potency [8] | Potency [9] | Potency [10] | Potency [7]
Nc1c2c(nc3c1CCC3)CCCC2 | inactive | inactive | inactive | inactive | inactive | inactive | -1.69% | inactive | inactive | 8.71 µM (active) | –
CC(C)(C)C(=O)Oc1ccc(S(=O)(=O)Nc2ccccc2C(=O)NCC(=O)O)cc1 | inactive | inactive | inactive | inactive | inactive | inactive | -2.02% | inactive | inactive | inactive | –
O=C(O)Cc1csc(-c2ccc(Cl)cc2)n1 | inactive | inactive | inactive | inactive | inactive | inactive | -2.73% | – | inactive | inactive | –
COC(=O)C1=C(C)NC(C)=C(C(=O)OC(C)C)C1c1cccc2nonc12 (stereo not drawn) | inactive | inactive | 26.6 µM (active) | inactive | inactive | 1.33 µM (active) | – | – | 891 nM (active) | – | 10 µM (active)
CC(=O)Oc1cccc(C)c1 | inactive | inactive | inactive | inactive | inactive | inactive | -3.04% | – | inactive | inactive | –
CN(C)C(=O)Oc1ccc[n+](C)c1 | inactive | inactive | inactive | inactive | inactive | inactive | -1.23% | – | inactive | inactive | –
CC[N+](CC)(CC)CCOc1cccc(OCC[N+](CC)(CC)CC)c1OCC[N+](CC)(CC)CC | inactive | inactive | inactive | inactive | inactive | inactive | -1.52% | inactive | inactive | inactive | –
Cc1ccc(C(=O)Nc2ccc(S(=O)(=O)O)c3cc(S(=O)(=O)O)cc(S(=O)(=O)O)c23)cc1NC(=O)c1cccc(NC(=O)Nc2cccc(C(=O)Nc3cc(C(=O)Nc4ccc(S(=O)(=O)O)c5cc(S(=O)(=O)O)cc(S(=O)(=O)O)c45)ccc3C)c2)c1 | inactive | inactive | inactive | inactive | inactive | inactive | -1.36% | – | inactive | – | –
C[N+]1(C)[C@@H]2CC(OC(=O)[C@H](CO)c3ccccc3)C[C@H]1[C@@H]1O[C@@H]12 (stereo partly drawn) | inactive | inactive | inactive | inactive | inactive | inactive | -0.815% | – | inactive | inactive | –
N[C@H](C(=O)O)[C@@H](O)c1ccc(O)c(O)c1 | inactive | inactive | inactive | inactive | inactive | inactive | -4.66% | – | inactive | inactive | –
Cc1ccc(-c2ncc(Cl)cc2-c2ccc(S(C)(=O)=O)cc2)cn1 | inactive | inactive | inactive | inactive | inactive | inactive | 7.56% | – | inactive | – | –
CCCCCC(C)N (stereo not drawn) | inactive | inactive | inactive | inactive | inactive | inactive | -3.3% | – | inactive | inactive | –
C[N+]12CCC(CC1)C(OC(=O)C(O)(c1ccccc1)c1ccccc1)C2 (stereo not drawn) | inactive | inactive | inactive | inactive | inactive | inactive | -2.26% | – | inactive | – | –
Cc1cccc(C)c1NC(=O)CC12CCCN1CCC2 | inactive | inactive | inactive | inactive | inactive | inactive | 6.3% | inactive | inactive | – | –
CC(=O)N1C[C@H](O)C[C@H]1C(=O)O | inactive | inactive | inactive | inactive | inactive | inactive | -1.61% | inactive | inactive | inactive | –
Nc1ccncc1N | inactive | inactive | inactive | inactive | inactive | inactive | -0.418% | inactive | inactive | inactive | –
CC(N)C12CC3CC(CC(C3)C1)C2 (stereo not drawn) | inactive | inactive | inactive | inactive | inactive | inactive | 8.41% | – | inactive | – | –
CCCCc1nc(Cl)c(CO)n1Cc1ccc(-c2ccccc2-c2nn[nH]n2)cc1 | inactive | inactive | inactive | inactive | inactive | inactive | -3.95% | – | inactive | – | –
C[C@@H]1CCC[C@H](C)N1 | inactive | inactive | inactive | inactive | inactive | inactive | -0.283% | – | inactive | inactive | –
O=C(CO)[C@@H](O)[C@H](O)[C@H](O)CO | inactive | inactive | inactive | inactive | inactive | inactive | – | – | – | inactive | –
CN1CC(=O)N/C1=N/C(=O)Nc1cccc(Cl)c1 | inactive | inactive | inactive | inactive | inactive | 13.3 µM (active) | – | – | inactive | – | –
CCCCCCCCN1CCCC1=O | inactive | inactive | inactive | inactive | inactive | 24.3 µM (active) | – | – | – | inactive | –
CCCCCCCCCCCCSC | inactive | inactive | inactive | inactive | inactive | inactive | – | – | – | inactive | –
